In the library only some 12% were active in any assay of this set; here they are far more common.
hDAT+cocaine: changed human dopamine transporter uptake under cocaine IC80; Q01959; LLC-PK1 hDAT cells, [14C]-dopamine uptake with cocaine IC80; actives deviate in either direction; B-score at 10 µM; 110,000 compounds, 1.3% hits; AID 449768;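 active means Z score or B-score, a plate-position-corrected score, falls beyond the plate's 99.7% confidence bounds, in either direction; inactive means both scores lie inside the 99.7% bounds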
PostGolgi yeast: growth inhibition of a yeast mutant, post-Golgi transport screen; post-Golgi transport phenotypic cell assay; inhibition, % at 10 µM; 98,000 compounds, 0.9% hits;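 further: yeast cells grown in 1536-well plates; yeast grown about 18 h at 30C before absorbance read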
D1 allo mod: allosterically modulates the human D1 dopamine receptor | HEK293 D1, CRE-luciferase, dopamine EC30 potentiation; actives deviate in either direction | B-score at 10 µM | 58,000 compounds, 5.9% hits | P21728;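 active means luminescence count or its row- and column-corrected plate score outside the 99.7% band of the plate's sample wells, on either side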
Cav32 inh: inhibitors of human Cav3.2 T-type calcium channel; B-score at 10 µM; Cav3.2-expressing cells, Fluo-4 calcium fluorescence FDSS; stronger effect = lower value; 100,000 compounds, 4% hits; O95180;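 active means single-dose well whose peak fluorescence ratio is a statistical outlier from its plate by either plate-standardised score or position-corrected B-score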
PLAP activator: activates human placental alkaline phosphatase. P05187. purified PLAP enzyme, luminescent substrate read-out; stronger effect = higher value. activation fold at 20 µM. 96,000 compounds, 1.2% hits. AID 696; in the data active means activation fold above about 2
PostGolgi ctrl: yeast control strain growth, post-Golgi counter-screen. inhibition, % at 10 µM. efflux-deficient yeast background strain, growth absorbance A615, 16 h. AID 738. 98,000 compounds, 5% hits
Of the large screens only hits and unclear results are named; the others gave an inactive call. Unless noted, no stated cut-off is given here; in the data, active means inhibition above about 30%; inactive means the rest.

CC(C)COC(=O)c1ccc2c(c1O)C(=O)c1ccccc1C2=O	PostGolgi yeast 103.9 (no result: D1 allo mod)
O=C(Nc1ccc(Cl)c(Cl)c1)N1CCSCC1	none (no result: PostGolgi yeast, D1 allo mod, PLAP activator, PostGolgi ctrl)
Cc1ccc(C2NC(=O)c3c(sc4c3CCN(C)C4)N2)o1 (stereo not drawn)	PostGolgi yeast 32.5
CCOCCOCN(C#N)c1nc(OC)nc(N(C)C)n1	none (no result: D1 allo mod)
CCc1ccccc1NC(=O)CSc1nc(-c2ccccc2)nn1C(=O)c1cccc([N+](=O)[O-])c1	hDAT+cocaine 5.4 (no result: D1 allo mod)
CCCCCCn1c(SCC(C)C)nc2c1c(=O)[nH]c(=O)n2C	D1 allo mod 27.2
Cc1ccc(SCc2[nH]nc3c2C2(C(=O)Nc4ccc(F)cc42)C(C#N)=C(N)O3)cc1 (stereo not drawn)	PLAP activator 2 (no result: D1 allo mod)
COC(=O)C[C@H]1c2cc(F)cc(F)c2S(=O)(=O)N1C1CCN(Cc2ccccc2)CC1	none (no result: PostGolgi yeast, D1 allo mod, PLAP activator, PostGolgi ctrl)
Cc1ccc(C(=O)Cn2c(C(=O)/C=C/c3ccccc3)nc3ccccc32)cc1	none (no result: D1 allo mod)
COc1ccc(CN(Cc2cccnc2)C(=S)NCCc2ccccc2)cc1OC	hDAT+cocaine 2 (no result: D1 allo mod)
CCOC(=O)c1ccc2c(c1)n(CC)c(/C=C/Nc1ccccc1)[n+]2CC	PostGolgi ctrl 32 (no result: D1 allo mod)
CCS(=O)(=O)N1Cc2ccccc2CC1C(=O)OCC(=O)Nc1ccc(C)cc1 (stereo not drawn)	none
Cc1c(C)c2cc(Cl)c(O)c(CN3CCN(C)CC3)c2oc1=O	PostGolgi yeast 36.0 (no result: D1 allo mod, Cav32 inh)
Cc1ccc(C2C3=C(CC(C)(C)CC3=O)N(CCN3CCOCC3)C3=C2C(=O)CC(C)(C)C3)cc1	PLAP activator 2.1
O=[N+]([O-])c1c(C(Cl)Cl)nn(-c2ccccc2)c1N1CCCC1	PostGolgi ctrl 31.0 (no result: D1 allo mod)
O=C(Nc1ccc(N2CCN(C(=O)c3ccccc3)CC2)c(Cl)c1)c1ccco1	none (no result: D1 allo mod)
CCOC(=O)C1C(=O)CC(C)(O)C(C(=O)OCC)C1c1ccco1 (stereo not drawn)	none
O=c1c2c3nc4ccccc4nc3n(-c3ccc4c(c3)OCCO4)c2ncn1CC1CCCO1 (stereo not drawn)	none (no result: hDAT+cocaine, PostGolgi yeast, Cav32 inh, PostGolgi ctrl)
COC(=O)NNC(=O)c1ccccc1C	none (no result: D1 allo mod)
N#Cc1nc(-c2ccco2)oc1N1CCOCC1	none (no result: D1 allo mod)
CCN(CC)S(=O)(=O)c1ccc(N(C)Cc2cccnc2)nc1	none (no result: D1 allo mod)
COc1ccc(NC(=O)c2cc3n(n2)C(C(F)(F)F)CC(c2ccc4c(c2)OCO4)N3)cc1OC (stereo not drawn)	none (no result: hDAT+cocaine, Cav32 inh, PLAP activator)
CCCc1cc(-c2nc(N)ncc2-c2ccc3c(c2)OCCCO3)c(O)cc1OC	PostGolgi ctrl 40
CCCCCCN=CC1=C(O)C(C(=O)OC)C(C)(C)CC1=O (stereo not drawn)	none (no result: Cav32 inh)
CCOC(=O)C1=C(C)NC(=O)NC1c1ccc(Br)s1 (stereo not drawn)	none
Cc1ccc(S(=O)(=O)n2nc(-c3ccc(Cl)cc3)nc2NCc2ccco2)cc1	Cav32 inh -6.6
O=C(NCc1ccccc1)C(c1cccs1)N(Cc1cccs1)C(=O)c1cnccn1 (stereo not drawn)	none (no result: D1 allo mod)
O=C(CSc1nc2ncccc2[nH]1)NCc1ccccc1	PLAP activator 2.4
O=C(NCc1ccc2c(c1)OCO2)c1cc(-n2cnnc2)ccc1Cl	PostGolgi ctrl 46
CC(C)(C)NC(=O)[C@@H]1C[C@@H]2CCCC[C@@H]2CN1C[C@@H](O)[C@H](Cc1ccccc1)NC(=O)[C@H](CC(N)=O)NC(=O)c1ccc2ccccc2n1	Cav32 inh -5.59 (no result: PostGolgi yeast, D1 allo mod, PLAP activator, PostGolgi ctrl)
CCCCCCNC(=O)C(C#N)c1nc2ccccc2nc1N1CCOCC1 (stereo not drawn)	none
CSc1cccc(NS(=O)(=O)c2ccc(F)cc2)c1	Cav32 inh -7 (no result: D1 allo mod)
COc1ccc(CNc2nc3c(c(C(F)(F)F)n2)CCCCC3)cc1	PostGolgi ctrl 38.9 (no result: D1 allo mod)
C=CCn1c(C)cc(C(=O)CSc2n[nH]c(N)n2)c1C	PLAP activator 2.7 (no result: D1 allo mod)
COc1ccc(N(C(=O)c2ccco2)S(=O)(=O)c2cc(OC)ccc2OC)cc1	D1 allo mod -2.24
O=C(Nc1ccc2c(c1)OCCO2)C1CCCN(S(=O)(=O)c2cccnc2)C1 (stereo not drawn)	none
CCn1nc(C(=O)OCC(=O)c2cc(C)n(Cc3cccs3)c2C)c2ccccc2c1=O	PostGolgi ctrl 41.7
CCOC(=O)C1CCN(C(=O)Nc2ccccc2Cl)CC1	none (no result: hDAT+cocaine)
CCOC(=O)CSc1nc2ccc(S(=O)(=O)N3CCOCC3)cc2[nH]1	none (no result: D1 allo mod)
Cc1cc(C)c2ccc(NN)nc2c1O	PLAP activator 2 (no result: D1 allo mod)
CC1(C)NC(=O)N(CC(=O)Nc2nc(-c3ccc(F)cc3)cs2)C1=O	none (no result: hDAT+cocaine, D1 allo mod, Cav32 inh)
O=C(O)C1CCCCC1C(=O)Nc1ccccc1F (stereo not drawn)	PostGolgi ctrl 42
Cc1cccc(/C=C2/S/C(=N/N=C3\CC4CCC3(C)C4(C)C)NC2=O)c1 (stereo not drawn)	none (no result: D1 allo mod)
Cn1cc(SCC(=O)Nc2ccc3c(c2)OCO3)c2ccccc21	none
CCOC(=O)c1c(C)oc2c1c(C(c1ccccc1)N1CCOCC1)c(O)c1ccccc12 (stereo not drawn)	none (no result: D1 allo mod)
Cc1ccc(-c2csc3nnc(SCC(=O)Nc4cccc(C)n4)n23)cc1	PostGolgi yeast 35 (no result: Cav32 inh)
CCN1C(=O)c2cccc3c(NC(=O)c4ccc(S(=O)(=O)N(C)C)cc4)ccc1c23	none
COc1ccc(/C=N/NC(=O)c2cc(-c3ccc(C)cc3C)nc3ccccc23)cc1COC(C)=O	none (no result: hDAT+cocaine, D1 allo mod, Cav32 inh)
Cn1c(Br)nc2c1c(=O)n(CC(O)COc1ccccc1)c(=O)n2C (stereo not drawn)	none
Cc1cc(C)nc(Nc2ncc(O)n2-c2ccc(C)c(Cl)c2)n1	none
CCCC1=C(C(=O)OCC)C(c2cc(Cl)cc(OC)c2OCC(=O)OCC)NC(=O)N1 (stereo not drawn)	Cav32 inh -5.17
[O-][n+]1c2c(c3c4non(O)c4ccc31)CCCC2	PostGolgi yeast 31, Cav32 inh -6.8, PostGolgi ctrl 82 (no result: D1 allo mod)
Cc1cccc(S(=O)(=O)NCCC(=O)OC(C)C(=O)NC(=O)NC2CCCCC2)c1 (stereo not drawn)	Cav32 inh -7.8
CC1(C)Cc2c(C#N)c(N3CCN(C(=O)c4ccccc4)CC3)nc(-c3ccco3)c2CS1	PostGolgi ctrl 35 (no result: D1 allo mod, PLAP activator)
O=c1[nH]c2cc(Cl)ccc2c(O)c1-c1cccc(Oc2ccccc2)c1	none (no result: PostGolgi yeast, D1 allo mod, Cav32 inh, PLAP activator, PostGolgi ctrl)
COc1ccc(CCNS(=O)(=O)c2cccc(C(=O)O)c2)cc1OC	none
CCOc1ccc(OC(=O)NC(c2ccccc2)C(Cl)(Cl)Cl)cc1 (stereo not drawn)	Cav32 inh -3.49 (no result: D1 allo mod)
O=C(NCc1cccs1)c1nc2c(nnn2Cc2ccccc2Cl)c(=O)[nH]1	Cav32 inh -4.5 (no result: D1 allo mod, PLAP activator)
Cc1c(C(=O)N2CCN(S(C)(=O)=O)CC2)oc2ccccc12	PostGolgi ctrl 34.0
COc1ccc(C(=O)NC(=S)NC(C)(C)C)cc1Br	none (no result: D1 allo mod)
NC(=O)c1ccsc1NC(=O)C1CCCN1S(=O)(=O)c1ccc(Cl)cc1 (stereo not drawn)	PostGolgi ctrl 36 (no result: D1 allo mod)
CCN(CC)CCCN(Cc1cc2cc3c(cc2[nH]c1=O)OCO3)C(=O)Nc1ccccc1OC	none
CCOc1ccc(NC(=O)c2cc3n(n2)C(C(F)(F)F)CC(c2ccco2)N3)cc1 (stereo not drawn)	D1 allo mod -7.5
NC(=O)C1(N2CCCCC2)CCN(C(=O)NC2CCCCC2)CC1	none
